Bioassay records (PubChem BioAssay)
A selection: hits, their analogues and other compounds. The true share with any hit is near 3.4%.
FBW7 activator: human FBW7 E3 ligase activation, primary screen. Q969H0. AlphaScreen FBW7–phospho-cyclin E peptide binding, activator screen. normalized activity (activation), % at 26.1 µM. 0.13% of 650,000 active; in the data active means normalized activity above about 1.9%;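 further: purified mutant Fbw7 with reduced substrate affinity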
MITF primary: inhibitors of human MITF; inhibition, % at 2.6 µM; 0.91% of 650,000 active; AlphaScreen MITF homodimerization, bead proximity signal; in the data active means inhibition above about 50%;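 further: 0% = vehicle wells with protein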
GPR151 activ: activators of human GPR151. activation, % at 11.2 µM. PathHunter beta-arrestin GPR151 cells, luminescence. 1% of 650,000 active. Q8TDV0; in the data active means activation above about 4.9%;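 further: 0% = median of compound wells and 100% = cells with positive control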
Target sequence (Q8TDV0 whole entry, looked up): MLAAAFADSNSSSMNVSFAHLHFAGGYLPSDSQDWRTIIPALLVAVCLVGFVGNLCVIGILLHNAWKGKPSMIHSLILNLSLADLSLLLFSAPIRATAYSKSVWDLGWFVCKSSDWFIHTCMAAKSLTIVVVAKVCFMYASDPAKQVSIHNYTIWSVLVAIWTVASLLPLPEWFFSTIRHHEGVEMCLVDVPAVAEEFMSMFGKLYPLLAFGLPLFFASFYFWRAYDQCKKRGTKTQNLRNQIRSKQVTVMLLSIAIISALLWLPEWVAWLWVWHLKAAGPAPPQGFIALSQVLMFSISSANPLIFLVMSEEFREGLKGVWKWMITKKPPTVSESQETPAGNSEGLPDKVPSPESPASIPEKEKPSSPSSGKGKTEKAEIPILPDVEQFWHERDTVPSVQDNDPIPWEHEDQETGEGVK
TEAD-YAP inh: TEAD-YAP interaction inhibition; inhibition, % at 9.12 µM; HEK-TIYL cells, TEAD-Gal4/YAP UAS-luciferase luminescence; 1.4% of 640,000 active; AID 1259422; in the data active means inhibition above about 32%;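 further: 0% = median of test compound wells and 100% = reference inhibitor wells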
MITF confirm: human MITF inhibition, confirmation; 16% of 4,700 active; shares compounds with MITF primary; AlphaScreen MITF homodimerization, biotin/His-MITF beads; inhibition, % at 2.6 µM;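 active means inhibition above a cutoff derived from the DMSO control wells, cut at about 28% in these data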;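 further: 0% = MITF dimer wells with DMSO only; inhibitors lower the bead chemiluminescence by keeping MITF from dimerizing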
AlphaScreen DR: counter-screen: compounds optically interfering with AlphaScreen. shares compounds with MITF primary. AlphaScreen optical interference counterscreen, cell-free. IC50, µM. 6% of 480 active; call rule not given here
AlphaScreen intf2: optically interferes with AlphaScreen signal. shares compounds with MITF primary. LysRS AlphaScreen counterscreen, signal interference, triplicate. inhibition, % at 2.6 µM. 7.6% of 4,700 active;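 active means inhibition above a cutoff derived from the DMSO control wells, cut at about 30% in these data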
* = called active by the depositor; · = not tested or not shown.

SMILES | FBW7 activator | MITF primary | GPR151 activ | TEAD-YAP inh | MITF confirm | AlphaScreen intf2 | others
COc1ccc(OCC(=O)OCC(=O)COC(=O)COc2ccc(OC)cc2)cc1 | 0 | 77* | -1 | 4 | 11 | 6
CC(C)CC(=O)N1C(=O)c2cccc3c(S(=O)(=O)N(C)C)ccc1c23 | 0 | 8 | 0 | 0 | · | ·
O=C(CN1CCN(Cc2nc(-c3ccco3)cs2)CC1)N1CCCC1 | -1 | 60* | 0 | -4 | 9 | 5
c1ccc(COc2ccc(OCCCCn3ccnc3)cc2)cc1 | 0 | 60* | -1 | -4 | 36* | 25 | AlphaScreen DR=>6.5
COc1ccccc1-c1nnc(SC/C(O)=C(\C#N)c2nc3ccccc3[nH]2)n1N | 0 | 4 | 1 | -4 | · | ·
O=[N+]([O-])c1ccc(OCCNCc2ccco2)cc1 | 0 | 56* | -2 | -10 | -14 | -5
Cc1nc(NCCCn2ccnc2)c2c(-c3cccs3)csc2n1 | 0 | 64* | 1 | 1 | 6 | -2
O=C(CSc1ccc2nnc(-c3cccc(F)c3)n2n1)N1CCCC1 | 0 | -1 | 0 | -8 | · | ·
COc1ccc(CNC(=S)NC(=O)c2cncc(Br)c2)cc1 | 0 | 14 | 2 | -1 | · | ·
CC1CN(Cc2ccc(F)c(F)c2)CC(C)O1 (centres undefined) | 1 | 61* | 1 | 2 | 3 | 1
FC(F)(F)c1ccccc1CN1CCN(C2C3CC4CC(C3)CC2C4)CC1 (centres undefined) | 0 | 76* | 0 | -2 | 15 | 11
CS(=O)(=O)c1ccccc1C(=O)Nc1nc(-c2ccccn2)cs1 | -2 | 57* | 1 | 19 | 38* | 100*
CCN1CCN(CC(=O)Nc2ccccc2)CC1 | 0 | 59* | 1 | 2 | -1 | 10
CN1CCCN(Cc2coc3c(Cl)cc(Cl)cc3c2=O)CC1 | 0 | 55* | 0 | -9 | -11 | -3
COc1ccccc1NC(=O)NCc1nc2nc(C)cc(C)n2n1 | 0 | 9 | -3 | 6 | · | ·
NNc1nc(NN)nc(Nc2ccccc2)n1 | -2 | 65* | -2 | 3 | 97* | 100*
Cc1ccc(S(=O)(=O)n2nc(C(F)(F)F)c3cnccc32)cc1 | 0 | -12 | -1 | 4 | · | ·
CCC1CCCCN1C(=O)CSc1nnc(CSc2ncccn2)n1C (centres undefined) | 0 | 9 | -1 | 7 | · | ·
O=C(O)CN1CC2([N+](=O)[O-])C=CCC([N+](=O)[O-])(C1)C2 (centres undefined) | 0 | 55* | 2 | 1 | 5 | 28
Cc1cc(=O)n(C)c(=O)n1Cc1ccccc1 | 0 | 9 | -2 | -6 | · | ·
c1ccc(CSC2=NCCS2)cc1 | 0 | -2 | 0 | -19 | · | ·
Fc1ccccc1OCCCn1cnc2ccccc21 | 0 | 5 | 0 | -18 | · | ·
O=C(CN1CCN(C/C=C/c2ccccc2)CC1)NCc1ccccc1 | 0 | 73* | 0 | 10 | 6 | -11
CSc1ccccc1N1C(=O)C2CCCCC2C1=O (centres undefined) | 0 | -2 | 1 | 1 | · | ·
CCCn1c(-c2ccccc2)c(CC)n2c3c(=O)n(C)c(=O)n(C)c3nc12 | 1 | 12 | 1 | 6 | · | ·
SMILES | FBW7 activator | MITF primary | GPR151 activ | TEAD-YAP inh | MITF confirm | AlphaScreen intf2 | others
O=C(O)c1cccc2c1C(=O)N(c1ccccc1)C2 | 0 | 72* | -2 | -5 | 72* | 13 | AlphaScreen DR=>6.3
Cc1cccc(NC(=O)c2cccc(OCc3ccccc3)c2)n1 | 0 | 10 | -6 | 6 | · | ·
Cc1occc1C(=O)N/N=C/C=C/c1ccco1 | 0 | 80* | 0 | -60 | 44* | -17 | AlphaScreen DR=>6.5
CCN1CCN(CC(=O)N(C)c2ccccc2)CC1 | 0 | 67* | 1 | -2 | -11 | 1
COCCCN1C(=O)c2[nH]nc(-c3ccccc3O)c2C1c1cccc(O)c1 (centres undefined) | 0 | 11 | 0 | 3 | · | ·
COc1ccccc1N1CCN(C2CCN(C(=O)c3cccc4ccccc34)CC2)CC1 | 0 | 75* | 0 | 9 | -1 | 4
Cc1cc(Br)ccc1OCCOCCn1ccnc1 | 0 | 63* | -2 | -6 | 3 | 8
COCCC(=O)NCC1Cc2c(F)ccc(-c3ccc(C(=O)C4CC4)cc3)c2O1 (centres undefined) | 0 | 1 | -1 | -25 | · | ·
